# From PubChem BioAssay AID2283220 (EPA ToxCast)
# Inconclusive results are not listed. The source made the active and inactive calls. Rule for the calls: active = hit-call score of the fitted dose curve at least 0.9, where 1 is the maximum; inconclusive = response in the unintended direction; inactive = score below 0.9.
# Biological target: human Serum/Glucocorticoid Regulated Kinase 1 (SGK1), SGK1 (gene 6446) (UniProt O00141)
# Test: NVS_ENZ_hSGK1: NovaScreen (NVS) Enzymatic Assay for human Serum/Glucocorticoid Regulated Kinase 1 (SGK1)
# Method: NVS_ENZ_hSGK1 is a biochemical, single-readout assay that uses extracted gene-proteins in a cell-free assay. Measurements were taken 1 hour after chemical dosing in a 96-well plate.NVS_ENZ_hSGK1 is one of one assay component(s) measured or calculated from the NVS_ENZ_hSGK1 assay. It is designed to make measurements of enzyme activity, a form of enzyme reporter, as detected with fluorescence intensity signals by Fluorescence and electrophoretic mobility shift technology.Data from the assay component NVS_ENZ_hSGK1 was analyzed into 1 assay endpoint. This assay endpoint, NVS_ENZ_hSGK1, was analyzed in the positive analysis fitting direction relative to DMSO as the negative control and baseline of activity. Using a type of enzyme reporter, loss-of-signal activity can be used to understand changes in the enzymatic activity as they relate to the gene SGK1. Furthermore, this assay endpoint can be referred to as a primary readout, because this assay has produced […] where this one serves a enzymatic activity function. To generalize the intended target to other relatable targets, this assay endpoint is annotated to the kinase intended target family, where the subfamily is serine/threonine kinase.
# Binding assays used specific radioligands (tritiated, iodinated) with non-radioactive competitive displacement ligands in agonist or antagonist protocols (as indicated) and various reference compounds and inhibitors to titrate specific binding to receptors and transporters. Most enzyme assays (CYPs, kinases, phosphatases, proteases, HDACs) used recombinant protein and specific substrates (fluorescence mostly, some colorimetric and radioactive) and inhibitors, followed by a biochemical separation of substrate and product. All assays for the biochemical HTS were initially run in duplicate at a single concentration (10 uM for CYP450 assays and 25 uM for all others). […]
# human Serum/Glucocorticoid Regulated Kinase 1 (SGK1), SGK1 (gene 6446), sequence (O00141 whole entry, looked up): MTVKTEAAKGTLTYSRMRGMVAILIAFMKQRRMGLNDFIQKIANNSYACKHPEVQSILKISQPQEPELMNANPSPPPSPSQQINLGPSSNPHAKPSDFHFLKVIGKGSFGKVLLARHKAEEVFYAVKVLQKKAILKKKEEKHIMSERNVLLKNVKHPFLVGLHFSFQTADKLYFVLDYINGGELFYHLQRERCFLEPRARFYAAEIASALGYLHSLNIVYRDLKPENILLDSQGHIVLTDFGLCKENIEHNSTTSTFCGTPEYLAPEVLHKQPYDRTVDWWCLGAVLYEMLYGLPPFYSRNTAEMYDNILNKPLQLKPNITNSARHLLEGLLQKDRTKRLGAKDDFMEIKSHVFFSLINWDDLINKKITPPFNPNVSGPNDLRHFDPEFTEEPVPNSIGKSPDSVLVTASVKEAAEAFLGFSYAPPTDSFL
Structure (SMILES),outcome,AC50
N#CSCSc1nc2ccccc2s1,inactive,–
S=C([S-])NCCNC(=S)[S-].[Mn+2],–,10.6 µM (active)
O=C(Nc1ccc([N+](=O)[O-])cc1Cl)c1cc(Cl)ccc1O,inactive,–
